According to the OligoGym collection:

target: XAGE3; test: pooled miR-30 sensor sort-seq; sequence = guide strand; details: shRNA
Further: reference of the scale not given here.

Sequence | sensor-assay potency score (higher = more potent)
TTGAGTCTCAGCTGCACCCTGA | -0.3
TCTTCTTCTCTCTCCTGACCAG | -1.02
TGATCTTCTTCTCTCTCCTGAC | -1.05
TTTCAGTTGGTGGTTCCTCTTG | -0.62
TCTCTCTCCTGACCAGGTGCAG | -1.38
TGGCATTTTAAATTGTTCTGAT | -0.221
TTCTTCTCTCTCCTGACCAGGT | -0.766
TGCACCCTGATCTTCTTCTCTC | -0.916
TGGTACACTTCTCCTCGGCCTA | -1.1
TTCCTCTTGCTGAGGCTCCTCA | -0.958
TCTCCTGACCAGGTGCAGGATC | -0.873

target: XAGE5; test: as above; details: shRNA

Sequence | sensor-assay potency score (higher = more potent)
TATCTCCGCATTCATCCCCAGT | -1.35
TGAGCAAGTCGTAAACATCGTC | -0.511
TTGGTGGTTCTTCTTGTTGAGG | -1.63
TCATCTTCTCTCTTCTGACCAG | -0.307
TTCAGTTGGTGGTTCTTCTTGT | 0.414
CAAGTCGTAAACATCGTCTTGG | -0.817
TAGGCACTTGAATCTCAGCTGC | -0.239
TTCTTCTTGTTGAGGCTCTGGC | -0.323
TTTCAGTTGGTGGTTCTTCTTG | -0.699
TTTTAAATTGCTCTGATTTTGG | -0.858
TTAGGCACTTGAATCTCAGCTG | 0.649
AAGTCGTAAACATCGTCTTGGT | -0.56

target: XCL2; test: as above; details: shRNA

Sequence | sensor-assay potency score (higher = more potent)
TAAAAGGTGAGTATAATCTCAG | -0.178
TCTGCTAACTGGCAGTCGCTGG | -0.99
TATAATCTCAGTCCATGAGGGT | -0.365
TGCTAACTGGCAGTCGCTGGGT | -0.761
TTGATTCTGCTAACTGGCAGTC | -0.401
CTTGATTCTGCTAACTGGCAGT | -1.63
CTATGTGAGACTTCACTCCCTA | -0.487
TCACACAGGTCCTCCTATGTGA | -0.506
TATGTGAGACTTCACTCCCTAC | -0.968
ATAATCTCAGTCCATGAGGGTG | -1.29
TTCTGCTAACTGGCAGTCGCTG | -1.02
TCTTGATTCTGCTAACTGGCAG | -0.712

target: XKR5; test: as above; details: shRNA

Sequence | sensor-assay potency score (higher = more potent)
TGATCTTAGACACATTTCCTGT | -0.718
TAGCAGACAATTTTGACTGGAA | 0.477
TTAGTTATTACAAGCACACAGG | -0.438
TAAGTTATTCTACTATTCCTTT | -0.571
TTCTCTAATAAATATAGTGTAT | -1.07
